In PubChem BioAssay (EPA / NIEHS):
Calls of active or inactive are those of the source. Rule for the calls: active = hit-call score of the fitted dose curve at least 0.9, where 1 is the maximum; inactive = score below 0.9.

Experiments:
[1] = BSK_hDFCGF_SRB: Viability Assessment in the BioMAP Diversity Plus: hDFCGF Assay (AID 2283061); conditions: primary human foreskin fibroblasts;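 note: cells exposed to compound for 24 h before the read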
Procedure, shortened: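 Viability was read as total protein: after 10% TCA fixation, wells were stained with 0.1% sulforhodamine B and read at 560 nm. Primary human foreskin fibroblasts were dosed for 24 h, with bidirectional fitting versus DMSO.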

[2] = read-out: TIMP metallopeptidase inhibitor 1 (TIMP1), TIMP1 (gene 7076); assay: BSK_hDFCGF_TIMP1: BioMAP Diversity Plus: hDFCGF Assay for TIMP metallopeptidase inhibitor 1 (TIMP1) Biomarker Activity (AID 2283062); conditions: primary human foreskin fibroblasts; actives raise or lower the signal
Procedure, shortened: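 TIMP-1 measured by ELISA 24 h after chemical dosing of primary human skin fibroblasts, with gain or loss fitted relative to DMSO. Parallel SRB staining (560 nm) monitored overt cytotoxicity.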

[3] = read-out: Monokine induced gamma interferon (MIG), CXCL9 (gene 4283); assay: BSK_hDFCGF_MIG: BioMAP Diversity Plus: hDFCGF Assay for Monokine induced gamma interferon (MIG) Biomarker Activity (AID 2283063); conditions: primary human foreskin fibroblasts; actives raise or lower the signal
Procedure, shortened: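 Human primary foreskin fibroblasts in the hDFCGF system, exposed to test chemical for 24 h; MIG measured by ELISA. Bidirectional curve fitting against DMSO negative control as activity baseline.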

[4] = read-out: Matrix Metallopeptidase 1 (MMP1), MMP1 (gene 4312); assay: BSK_hDFCGF_MMP1: BioMAP Diversity Plus: hDFCGF Assay for Matrix Metallopeptidase 1 (MMP1) Biomarker Activity (AID 2283064); conditions: primary human foreskin fibroblasts; actives raise or lower the signal
Procedure, shortened: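 Primary human foreskin fibroblasts in the hDFCGF system were dosed with test chemical, and MMP1 was measured by ELISA 24 h later. Values come from bidirectional curve fitting against the DMSO baseline.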

[5] = read-out: Vascular cell adhesion molecule 1 (VCAM1), VCAM1 (gene 7412); assay: BSK_hDFCGF_VCAM1: BioMAP Diversity Plus: hDFCGF Assay for Vascular cell adhesion molecule 1 (VCAM1) Biomarker Activity (AID 2283065); conditions: primary human foreskin fibroblasts; actives raise or lower the signal
Procedure, shortened: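 ELISA readout of VCAM-1 on human dermal fibroblast primary cultures, 24 h after chemical exposure. Gain or loss of signal fitted in both directions against DMSO baseline.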

[6] = read-out: Plasminogen activator inhibitor-1 (PAI1), SERPINE1 (gene 5054); assay: BSK_hDFCGF_PAI1: BioMAP Diversity Plus: hDFCGF Assay for Plasminogen activator inhibitor-1 (PAI1) Biomarker Activity (AID 2283066); conditions: primary human foreskin fibroblasts; actives raise or lower the signal
Procedure, shortened: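 Human foreskin fibroblast primary cells, 24 h chemical exposure; PAI-1 measured by ELISA. Bidirectional fitting relative to DMSO; parallel cultures stained with SRB for total protein to flag overt cytotoxicity.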

[7] = read-out: Intercellular Adhesion Molecule 1 (ICAM1), ICAM1 (gene 3383); assay: BSK_KF3CT_ICAM1: BioMAP Diversity Plus: KF3CT Assay for Intercellular Adhesion Molecule 1 (ICAM1) Biomarker Activity (AID 2283067); conditions: primary human keratinocytes with fibroblasts; actives raise or lower the signal
Procedure, shortened: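 Cell-surface ICAM-1 was measured by ELISA 24 h after dosing primary human skin keratinocytes co-cultured with fibroblasts. Parallel SRB staining tracked overt cytotoxicity. Gain or loss of signal was fitted relative to DMSO.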

[8] = read-out: Interferon-gamma inducible Protein 10 (IP10), CXCL10 (gene 3627); assay: BSK_KF3CT_IP10: BioMAP Diversity Plus: KF3CT Assay for Interferon-gamma inducible Protein 10 (IP10) Biomarker Activity (AID 2283068); conditions: primary human keratinocytes with fibroblasts; actives raise or lower the signal
Procedure, shortened: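 KF3CT co-culture (keratinocytes + foreskin fibroblasts), 24 h compound, IP-10 by ELISA; bidirectional fit vs DMSO baseline.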

[9] = BSK_KF3CT_SRB: Viability Assessment in the BioMAP Diversity Plus: KF3CT Assay (AID 2283069); conditions: primary human keratinocytes with fibroblasts;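 note: total protein by sulforhodamine B staining as a cytotoxicity measure; read 24 h after compound addition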
Procedure, shortened: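 Human primary keratinocyte plus foreskin fibroblast co-culture exposed to chemicals for 24 h. Total protein measured by 0.1% sulforhodamine B staining after 10% TCA fixation, read at 560 nm; bidirectional fitting versus DMSO baseline.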

[10] = read-out: Interleukin-1 alpha (IL1a), IL1A (gene 3552); assay: BSK_KF3CT_IL1a: BioMAP Diversity Plus: KF3CT Assay for Interleukin-1 alpha (IL1a) Biomarker Activity (AID 2283070); conditions: primary human keratinocytes with fibroblasts; actives raise or lower the signal
Procedure, shortened: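 Human keratinocyte plus foreskin fibroblast primary co-culture, sampled 24 h after chemical dosing. IL-1a measured by ELISA; responses fitted bidirectionally against DMSO baseline (negative control), so gain or loss of signal both count.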

[11] = read-out: TIMP metallopeptidase inhibitor 2 (TIMP2), TIMP2 (gene 7077); assay: BSK_KF3CT_TIMP2: BioMAP Diversity Plus: KF3CT Assay for TIMP metallopeptidase inhibitor 2 (TIMP2) Biomarker Activity (AID 2283071); conditions: primary human keratinocytes with fibroblasts; actives raise or lower the signal
Procedure, shortened: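 Co-culture of human primary keratinocytes and foreskin fibroblasts, measured 24 h after chemical dosing. TIMP-2 quantified by ELISA and fitted in both directions relative to DMSO. Cytotoxicity checked in parallel cultures by SRB total-protein staining.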

[12] = read-out: Transforming growth factor beta 1 (TGFb1), TGFB1 (gene 7040); assay: BSK_KF3CT_TGFb1: BioMAP Diversity Plus: KF3CT Assay for Transforming growth factor beta 1 (TGFb1) Biomarker Activity (AID 2283072); conditions: primary human keratinocytes with fibroblasts; actives raise or lower the signal
Procedure, shortened: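 Human keratinocyte/foreskin fibroblast co-culture; TGF-b1 measured by ELISA 24 h after dosing, fitted bidirectionally versus DMSO. Cytotoxicity checked in parallel cultures by total protein (SRB staining, 560 nm).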

[13] = read-out: C-C motif chemokine 2 (Homo sapiens) (UniProt P13500); assay: BSK_KF3CT_MCP1: BioMAP Diversity Plus: KF3CT Assay for Monocyte Chemoattractant Protein 1 (MCP1/CCL2) Biomarker Activity (AID 2283073); conditions: primary human keratinocytes with fibroblasts; actives raise or lower the signal
Procedure, shortened: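 ELISA read-out of MCP-1, 24 h post-dose, in primary human skin keratinocytes co-cultured with fibroblasts. Parallel SRB staining monitors cytotoxicity; changes fitted both directions relative to DMSO.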

[14] = read-out: Matrix Metallopeptidase 9 (MMP9), MMP9 (gene 4318); assay: BSK_KF3CT_MMP9: BioMAP Diversity Plus: KF3CT Assay for Matrix Metallopeptidase 9 (MMP9) Biomarker Activity (AID 2283074); conditions: primary human keratinocytes with fibroblasts; actives raise or lower the signal
Procedure, shortened: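 Keratinocyte plus foreskin fibroblast human primary skin co-culture was dosed with chemical and MMP-9 was quantified by ELISA 24 h later. Bidirectional curve fitting used DMSO as negative control and activity baseline.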

[15] = read-out: urokinase plasminogen activator (uPA), PLAU (gene 5328); assay: BSK_KF3CT_uPA: BioMAP Diversity Plus: KF3CT Assay for urokinase plasminogen activator (uPA) Biomarker Activity (AID 2283075); conditions: primary human keratinocytes with fibroblasts; actives raise or lower the signal
Procedure, shortened: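 Human keratinocyte plus foreskin fibroblast primary co-culture exposed to chemical for 24 h. uPA levels were quantified by ELISA, and activity was fitted bidirectionally against a DMSO negative-control baseline.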

CD40, CD40 (gene 958) = assay: BSK_LPS_CD40: BioMAP Diversity Plus: LPS Assay for CD40 Biomarker Activity (AID 2283076); conditions: primary human HUVEC with PBMC; actives raise or lower the signal
Procedure, shortened: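 In the LPS system of human endothelial cells with peripheral blood mononuclear cells, CD40 levels were read by ELISA 24 h post-treatment. Signal changes in either direction were fitted against the DMSO baseline, with parallel SRB protein staining.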

[16] = read-out: E-selectin (Homo sapiens) (UniProt P16581); assay: BSK_LPS_Eselectin: BioMAP Diversity Plus: LPS Assay for Eselectin Biomarker Activity (AID 2283077); conditions: primary human HUVEC with PBMC; actives raise or lower the signal
Procedure, shortened: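 E-selectin ELISA on LPS-stimulated endothelial cell/PBMC co-cultures, read 24 h post-treatment; gains and losses fitted against DMSO. Parallel SRB staining (0.1% SRB after 10% TCA fixation, 560 nm) flags overt cytotoxicity.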

[17] = read-out: Interleukin-8 (IL8), CXCL8 (gene 3576); assay: BSK_LPS_IL8: BioMAP Diversity Plus: LPS Assay for Interleukin-8 (IL8) Biomarker Activity (AID 2283078); conditions: primary human HUVEC with PBMC; actives raise or lower the signal
Procedure, shortened: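 ELISA read-out of IL-8 after 24 h chemical treatment of LPS-activated endothelial/PBMC human primary co-cultures. Changes either up or down relative to DMSO; overt cytotoxicity checked by sulforhodamine B staining in parallel wells.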

[18] = BSK_LPS_SRB: Viability Assessment in the BioMAP Diversity Plus: LPS Assay (AID 2283079); conditions: primary human HUVEC with PBMC;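 note: total protein by sulforhodamine B absorbance as a cytotoxicity measure; measured one day after compound addition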
Procedure, shortened: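 SRB viability endpoint: cells fixed with 10% TCA, stained with 0.1% SRB, read at 560 nm, 24 h post-dose. HUVEC/PBMC co-culture; signal change in either direction scored relative to DMSO.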

[19] = read-out: Interleukin-1 alpha (IL1a), IL1A (gene 3552); assay: BSK_LPS_IL1a: BioMAP Diversity Plus: LPS Assay for Interleukin-1 alpha (IL1a) Biomarker Activity (AID 2283080); conditions: primary human HUVEC with PBMC; actives raise or lower the signal
Procedure, shortened: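 Readout is IL-1a level by ELISA, 24 h post-dose, fitted as gain or loss relative to DMSO. System: LPS-activated human primary co-culture of vascular endothelium and peripheral blood mononuclear cells, with parallel SRB total-protein cytotoxicity.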

Measured: AC50

Chain of E-selectin (Homo sapiens) (P16581 whole entry, looked up): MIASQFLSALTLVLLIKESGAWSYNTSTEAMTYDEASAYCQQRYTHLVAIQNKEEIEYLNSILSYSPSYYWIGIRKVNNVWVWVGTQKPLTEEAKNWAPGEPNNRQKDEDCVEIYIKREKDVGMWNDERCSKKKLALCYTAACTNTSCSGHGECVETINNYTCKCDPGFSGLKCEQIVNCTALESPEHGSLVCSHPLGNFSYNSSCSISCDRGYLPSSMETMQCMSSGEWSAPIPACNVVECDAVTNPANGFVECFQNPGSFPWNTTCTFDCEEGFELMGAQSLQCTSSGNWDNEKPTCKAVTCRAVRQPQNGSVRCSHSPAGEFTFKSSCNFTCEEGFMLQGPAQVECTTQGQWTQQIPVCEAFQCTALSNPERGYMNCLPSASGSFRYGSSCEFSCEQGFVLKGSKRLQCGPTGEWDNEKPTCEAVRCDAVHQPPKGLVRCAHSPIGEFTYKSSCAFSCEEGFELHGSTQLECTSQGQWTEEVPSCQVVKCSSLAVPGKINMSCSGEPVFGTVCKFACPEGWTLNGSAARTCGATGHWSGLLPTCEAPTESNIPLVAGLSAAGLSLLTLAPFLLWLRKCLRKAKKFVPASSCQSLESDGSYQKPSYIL

O=NO
inactive: [1] | [2] | [3] | [4] | [5] | [6] | [7] | [8] | [9] | [10] | [11] | [12] | [13] | [14] | [15] | CD40, CD40 (gene 958) | [16] | [17] | [18] | [19]

CC1(C)C(=O)NC(=O)N1CO
inactive: [1] | [2] | [3] | [4] | [5] | [6] | [7] | [8] | [9] | [10] | [11] | [12] | [13] | [14] | [15] | CD40, CD40 (gene 958) | [16] | [17] | [19]

CO[C@@H]1COCC[C@@H]1N[C@@H]1CC[C@@](C(=O)N2CCc3ncc(C(F)(F)F)cc3C2)(C(C)C)C1
inactive: [1] | [2] | [3] | [4] | [5] | [6] | [7] | [8] | [9] | [10] | [11] | [12] | [13] | [14] | [15] | CD40, CD40 (gene 958) | [16] | [17] | [19]

CC(C)c1cccc(C(C)C)c1NC(=O)NS(=O)(=O)c1cc(C(C)(C)O)co1
inactive: [1] | [2] | [3] | [4] | [5] | [6] | [7] | [8] | [9] | [10] | [11] | [12] | [13] | [14] | [15] | CD40, CD40 (gene 958) | [18] | [19]
active: [16] 148 nM | [17] 152 nM

CCCCC(CC)COC(=O)CCCCCCCC(=O)OCC(CC)CCCC (stereo unspecified)
inactive: [1] | [2] | [3] | [4] | [5] | [6] | [7] | [8] | [9] | [10] | [11] | [12] | [13] | [14] | [15] | CD40, CD40 (gene 958) | [16] | [17] | [19]

CCCCOC(=O)CCCCC(=O)OCCCC
inactive: [1] | [2] | [3] | [4] | [5] | [6] | [7] | [8] | [9] | [10] | [11] | [12] | [13] | [14] | [15] | CD40, CD40 (gene 958) | [16] | [17] | [19]

CC(C)c1cccc(C(C)C)c1
inactive: [1] | [2] | [3] | [4] | [5] | [6] | [7] | [8] | [9] | [10] | [11] | [12] | [13] | [14] | [15] | CD40, CD40 (gene 958) | [16] | [17] | [18] | [19]
